# Assay results from the supplement of paper PMC8728848.
# About 410 targets per protein were measured; listed, in parts, are those with the strongest signals and a random draw of the rest.
# B1: Gal 3 (Homo sapiens), P17931 (protein)
# chain: MADNFSLHDALSGSGNPNPQGWPGAWGNQPAGAGGYPGASYPGAYPGQAPPGAYPGQAPPGAYHGAPGAYPGAPAPGVYPGPPSGPGAYPSSGQPSAPGAYPATGPYGAPAGPLIVPYNLPLPGGVVPRMLITILGTVKPNANRIQLDFQRGNDVAFHFNPRFNENNRRVIVCNTKLDNNWGREERQSVFPFESGKPFKIQVLVEPDHFKVAVNDAHLLQYNHRVKKLNEISKLGISGDIDLTSASYTMI
# Tests used:
# Assay in all cases: glycan array binding signal (z-score within array); higher = stronger binding
# Conditions in all cases: glycan notation: IUPAC condensed, linker removed; mutation: A146Q
# Fuc(a1-2)Gal(b1-4)GlcNAc = molecular target: Fuc(a1-2)Gal(b1-4)GlcNAc
# How it was run: (§1)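 Glycan array binding is given as a within-array Z-score, which can be read as non-binding when negative. The arrays, 3228 of them, came from the Consortium for Functional Glycomics database and were retained only where the protein sequence was available. Z-scores were averaged across arrays of the same protein sequence at different concentrations or buffers and across linkers.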
# [1] = molecular target: Fuc(a1-2)[Gal(a1-3)]Gal(b1-3)GlcNAc
# How it was run: as §1
# [2] = molecular target: Fuc(a1-2)[Gal(a1-3)]Gal(b1-3)GlcNAc(b1-2)Man(a1-3)[Fuc(a1-2)[Gal(a1-3)]Gal(b1-3)GlcNAc(b1-2)Man(a1-6)]Man(b1-4)GlcNAc(b1-4)GlcNAc
# How it was run: as §1
# [3] = molecular target: Fuc(a1-2)[Gal(a1-3)]Gal(b1-4)Glc
# How it was run: as §1
# [4] = molecular target: Fuc(a1-2)[Gal(a1-3)]Gal(b1-4)GlcNAc
# How it was run: as §1
# [5] = molecular target: Fuc(a1-2)[Gal(a1-3)]Gal(b1-4)GlcNAc(b1-2)Man(a1-3)[Fuc(a1-2)[Gal(a1-3)]Gal(b1-4)GlcNAc(b1-2)Man(a1-6)]Man(b1-4)GlcNAc(b1-4)GlcNAc
# How it was run: as §1
# [6] = molecular target: Fuc(a1-2)[GalNAc(a1-3)]Gal(b1-3)GalNAc(a1-3)[Fuc(a1-2)]Gal(b1-4)GlcNAc
# How it was run: as §1
# Fuc(a1-4)GlcNAc = molecular target: Fuc(a1-4)GlcNAc
# How it was run: as §1
# Gal(a1-3)Gal(b1-3)GlcNAc = molecular target: Gal(a1-3)Gal(b1-3)GlcNAc
# How it was run: as §1
# Gal(a1-6)Glc = molecular target: Gal(a1-6)Glc
# How it was run: as §1
# [7] = molecular target: Gal(b1-3)Gal(b1-4)GlcNAc(b1-2)Man(a1-3)[Gal(b1-3)Gal(b1-4)GlcNAc(b1-2)Man(a1-6)]Man(b1-4)GlcNAc(b1-4)GlcNAc
# How it was run: as §1
# Gal(b1-4)GlcNAc = molecular target: Gal(b1-4)GlcNAc
# How it was run: as §1
# [8] = molecular target: Gal(b1-4)GlcNAc(b1-2)Man(a1-3)Man(b1-4)GlcNAc(b1-4)GlcNAc
# How it was run: as §1
# [9] = molecular target: Gal(b1-4)GlcNAc(b1-2)Man(a1-3)[Man(a1-6)]Man(b1-4)GlcNAc(b1-4)GlcNAc
# How it was run: as §1
# [10] = molecular target: Gal(b1-4)GlcNAc(b1-3)Gal(b1-4)GlcNAc(b1-3)Gal(b1-4)GlcNAc
# How it was run: as §1
# [11] = molecular target: Gal(b1-4)GlcNAc(b1-3)GalNAc
# How it was run: as §1
# [12] = molecular target: Gal(b1-4)GlcNAc(b1-3)[GlcNAc(b1-6)]Gal(b1-4)GlcNAc
# How it was run: as §1
# Gal3S(b1-4)GlcNAc6S = molecular target: Gal3S(b1-4)GlcNAc6S
# How it was run: as §1
# Gal6S(b1-4)GlcNAc6S = molecular target: Gal6S(b1-4)GlcNAc6S
# How it was run: as §1
# [13] = molecular target: GlcNAc(a1-4)Gal(b1-4)GlcNAc(b1-3)Gal(b1-4)GlcNAc(b1-3)Gal(b1-4)GlcNAc
# How it was run: as §1
# GlcNAc(b1-4)GlcNAc = molecular target: GlcNAc(b1-4)GlcNAc
# How it was run: as §1
# [14] = molecular target: Kdn(a2-3)Gal(b1-4)[Fuc(a1-3)]GlcNAc
# How it was run: as §1
# [15] = molecular target: Man(a1-2)Man(a1-2)Man(a1-3)Man
# How it was run: as §1
# [16] = molecular target: Man(a1-2)Man(a1-2)Man(a1-6)[Man(a1-3)]Man
# How it was run: as §1
# Man(a1-2)Man(a1-3)Man = molecular target: Man(a1-2)Man(a1-3)Man
# How it was run: as §1
# [17] = molecular target: Man(a1-2)Man(a1-3)[Man(a1-2)Man(a1-6)]Man(a1-6)[Man(a1-2)Man(a1-2)Man(a1-3)]Man(b1-4)GlcNAc(b1-4)GlcNAc
# How it was run: as §1
# [18] = molecular target: Neu5Ac(a2-3)Gal(b1-3)[Fuc(a1-4)]GlcNAc(b1-3)Gal(b1-4)[Fuc(a1-3)]GlcNAc
# How it was run: as §1
# [19] = molecular target: Neu5Ac(a2-3)Gal(b1-4)[Fuc(a1-3)]GlcNAc6S
# How it was run: as §1
# [20] = molecular target: Neu5Ac(a2-6)Gal(b1-4)GlcNAc(b1-2)Man(a1-6)[Man(a1-3)]Man(b1-4)GlcNAc(b1-4)GlcNAc
# How it was run: as §1
# [21] = molecular target: Neu5Ac(a2-6)Gal(b1-4)GlcNAc(b1-3)Gal(b1-4)GlcNAc(b1-3)Gal(b1-4)GlcNAc
# How it was run: as §1
binder,measurement,setting,value
B1,glycan array binding signal (z-score),Fuc(a1-2)Gal(b1-4)GlcNAc,0.166
same,glycan array binding signal (z-score),[1],3.36
same,glycan array binding signal (z-score),[2],9.93
same,glycan array binding signal (z-score),[3],2.81
same,glycan array binding signal (z-score),[4],3.94
same,glycan array binding signal (z-score),[5],10.3
same,glycan array binding signal (z-score),[6],-0.199
same,glycan array binding signal (z-score),Fuc(a1-4)GlcNAc,-0.12
same,glycan array binding signal (z-score),Gal(a1-3)Gal(b1-3)GlcNAc,-0.087
same,glycan array binding signal (z-score),Gal(a1-6)Glc,-0.188
same,glycan array binding signal (z-score),[7],10.2
same,glycan array binding signal (z-score),Gal(b1-4)GlcNAc,-0.196
same,glycan array binding signal (z-score),[8],-0.083
same,glycan array binding signal (z-score),[9],-0.181
same,glycan array binding signal (z-score),[10],3.5
same,glycan array binding signal (z-score),[11],-0.187
same,glycan array binding signal (z-score),[12],0.13
same,glycan array binding signal (z-score),Gal3S(b1-4)GlcNAc6S,0.851
same,glycan array binding signal (z-score),Gal6S(b1-4)GlcNAc6S,-0.192
same,glycan array binding signal (z-score),[13],2.23
same,glycan array binding signal (z-score),GlcNAc(b1-4)GlcNAc,-0.132
same,glycan array binding signal (z-score),[14],-0.201
same,glycan array binding signal (z-score),[15],-0.186
same,glycan array binding signal (z-score),[16],-0.177
same,glycan array binding signal (z-score),Man(a1-2)Man(a1-3)Man,-0.199
same,glycan array binding signal (z-score),[17],-0.15
same,glycan array binding signal (z-score),[18],-0.2
same,glycan array binding signal (z-score),[19],-0.188
same,glycan array binding signal (z-score),[20],-0.197
same,glycan array binding signal (z-score),[21],1.65
